High-throughput results as filed in PubChem BioAssay.
Pf growth 48h = P. falciparum growth inhibition at 48 hours (one generation) | P. falciparum luciferase growth in erythrocytes, 48 h | Potency, µM (series often up to 28.7 µM), for inactives: at the top dose activity change, negative = inhibition, actives largely listed as inhibitors | 310,000 tested, 5.9% active | AID 504832; further: on the % scale 0 is the no-effect control and ±100 the full control effect
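Cell-based growth assay: transgenic P. falciparum expressing firefly luciferase, cultured in red cells within RPMI 1640 containing 0.5% w/v Albumax, 24 mM bicarbonate and gentamycin. A drop in luciferase activity indicates inhibition.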
Pf growth 96h = P. falciparum growth inhibition at 96 hours; P. falciparum luciferase reporter growth, 96 h; Potency, µM (series often up to 28.7 µM), without a hit: at the top dose activity change, negative = inhibition, actives largely listed as inhibitors; 320,000 tested, 6.9% active; AID 504834; further: on the % scale 0 is the no-effect control and ±100 the full control effect
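Infected RBCs, 2% Hct / 0.05% parasitemia final; luciferase-reporter P. falciparum; cpd 96 h, 37 C, 5% CO2; luciferase detection reagent; luminescence.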
SARS PLpro yeast = SARS-CoV PLP inhibition in yeast. 330,000 tested, 0.19% active. Potency, µM (doses to about 32.9 µM), for inactives: at the top dose activity, positive = growth rescue, hits mostly activators. AID 485353. S. cerevisiae expressing SARS-CoV PLpro, growth rescue; calls by dose curve; further: 0% is about no effect; nearly all actives have a fitted effect of over 55% in size
AMA1 RON2 block = disrupts binding of P. falciparum AMA1 to RON2; AlphaScreen AMA1-biotinylated RON2 peptide binding; Potency, µM (series often up to 58.2 µM), for the others: top-dose activity change, negative = inhibition, usual class: inhibitors; 360,000 tested, 0.2% active; AID 720542;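 further: 0% = vehicle wells and -100% = peptide control; nearly all actives have a fitted effect of over 45% in size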
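AMA1 (3D7) with his tag at 25 nM final met compounds first, then biotinylated RON2 peptide at 25 nM; detection used donor plus acceptor beads, 10 µg/mL apiece, read by AlphaScreen after 30 min at room temperature.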
An asterisk follows results filed as active; ? = inconclusive; nt = not tested or not shown; [ ] = remark or other dose. Compounds with a hit are over-represented: about 9.4% of the library has one in this group of screens. Unless noted, the call rests on the fitted dose curve; in most records, active means well fitted curve in the direction sought with a large enough effect; inconclusive means small, poorly fitted or top-dose-only effect, or another doubt; inactive means no such curve, though single readings can be large; an effect the other way counts as inactive or inconclusive. Potency means the concentration at half of the fitted maximal effect.

SMILES	Pf growth 48h	Pf growth 96h	SARS PLpro yeast	AMA1 RON2 block
N=c1n(CCN2CCOCC2)c2ccccc2n1CC(O)COc1ccccc1 (configuration not stated)	-14%	19%	2%	15%
CC1=C(C(=O)OCC2CCCO2)C(c2cccc(C(F)(F)F)c2)C2=C(CC(c3ccco3)CC2=O)N1 (configuration not stated)	13µM*	nt	-22%	12%
Cc1ccc(S(=O)(=O)N2CCN(C(=O)n3ccnc3)CC2)cc1	?	7.4µM*	1%	9%
Cc1ccc(C)c(CSc2ccc3nnc(-c4ccccn4)n3n2)c1	13µM*	?	-1%	-17%
COc1ccc2c(c1)OC/C(=C/c1cccs1)C2=O	281%	2.9µM*	-9%	-5%
Cc1cc(C)nc(N2CCCC(C(=O)Nc3ccc4nc(C)c(C)nc4c3)C2)n1 (configuration not stated)	12µM*	nt	-9%	-7%
CCN(CC)S(=O)(=O)c1ccc2oc(Nc3ccc(OC)cc3OC)nc2c1	?	10µM*	-6%	-9%
COc1ccccc1N(C(=O)c1snc(C(N)=O)c1N)C(C(=O)NC1CCCCC1)c1cccc(OC)c1OC (configuration not stated)	8.3µM*	-8%	2%	-10%
Cc1cc(C)nc(NC(=NCc2ccc3c(c2)OCO3)NC(=O)Nc2ccccc2)n1	?	41%	nt	0%
O=C1CC(NS(=O)(=O)c2ccc([N+](=O)[O-])cc2)CN1c1ccc2c(c1)OCCO2 (configuration not stated)	-10%	-8%	1%	-7%
Cc1cc(NC(=O)c2cc(-c3cccs3)on2)no1	23%	6%	-14%	-5%
COc1ccc(CCN(C(=O)C(F)(F)F)C(C(=O)NC2CCCCC2)c2cccs2)cc1 (configuration not stated)	9.3µM*	?	-10%	0%
CC(C)(C)C1CCc2sc(-c3nnc(CCl)o3)cc2C1 (configuration not stated)	13µM*	?	4%	68%
CSc1cnc2c(=O)[nH]c(=O)n(C)c2n1	4%	-12%	-11%	5%
COC(=O)c1cc(NC(=O)c2c(C)noc2C)ccc1N1CCOCC1	72%	1%	-5%	-5%
O=C(/C=C/c1cccc([N+](=O)[O-])c1)NC(=S)Nc1ccccc1C(=O)O	3%	2%	1%	nt
CCOC(=O)C(=O)N/N=C/c1ccco1	22%	0%	0%	10%
COc1ccc(O[C@H]2C=C[C@@H](c3ccccc3)O[C@@H]2CO/N=C(\C)CCN2CCCCc3nc(C)c(C)cc32)cc1	1.7µM*	?	-10%	nt
C[C@H](NS(=O)(=O)c1ccccc1)C(=O)N1CCN(C(c2ccccc2)c2ccccc2)CC1	nt	nt	-2%	15%
COc1ccc(N2CCN(C(=O)CCNS(=O)(=O)c3ccccc3)CC2)cc1	3%	10%	2%	5%
COc1cc([N+](=O)[O-])ccc1NC(=O)Nc1nc2c(s1)CCCC2	1.5µM*	-5%	-10%	2%
Cc1cc(NC(=O)c2noc3c2CCCCC3)nn1Cc1ccc(Cl)cc1	29%	6%	-4%	8%
O=C(NCc1cccs1)C1CCCCC1	nt	81%	9%	8%
COc1cccc(NC(=O)N2CCC(NC(=O)C(Cc3ccccc3OC)NC(C)=O)CC2)c1 (configuration not stated)	-7%	?	9%	-4%
C/C(=N\NS(=O)(=O)c1ccc([N+](=O)[O-])cc1)c1ccc2c(c1)OCO2	40%	5.9µM*	7%	2%
SMILES	Pf growth 48h	Pf growth 96h	SARS PLpro yeast	AMA1 RON2 block
O=C1CCC(=O)N1CN(C(=O)c1ccco1)c1ccc(Cl)c(Cl)c1	23%	10µM*	3%	-16%
O=C(CCC1CCCCC1)NCCN1C2=NC[C@H](Cc3ccc(O)cc3)N2C[C@H]1Cc1ccc(O)cc1	?	?	0%	-7%
c1ccc(OCc2nc(-c3ccncc3)no2)cc1	70%	12µM*	-2%	22%
COc1ccc(C[C@H]2CN3C(=NC[C@@H]3Cc3ccccc3)N2CCNC(=O)CCC2CCCCC2)cc1	3.7µM*	2.9µM*	0%	-2%
Cc1csc(NC(=O)C2CCN(S(=O)(=O)c3cccs3)CC2)n1	-2%	55%	0%	-13%
O=C(/C=C/c1ccc(S(=O)(=O)N2CCOCC2)cc1)NC(=S)Nc1ccc(N2CCOCC2)cc1	-13%	?	-7%	-13%
CCCCCCOC(=O)/C=C/c1c(C)[nH]c(=O)[nH]c1=O	9.3µM*	66%	1%	4%
CC1Oc2ccccc2N(CC(=O)N2CCc3ccccc32)C1=O (configuration not stated)	-3%	-17%	6%	-28%
COc1ccc(NC(=O)CN(C)C(=O)/C=C/c2cn(-c3ccccc3)nc2-c2ccc(C)cc2)cc1	9.3µM*	13µM*	1%	-10%
COc1ccc(S(=O)(=O)NC2CC(=O)N(c3ccc(C)c(C)c3)C2)cc1C (configuration not stated)	-19%	28%	4%	-4%
Cn1cccc1Cc1nnc(SCC(=O)N2CCc3ccccc32)n1CCc1ccccc1	13µM*	?	1%	-9%
COC(=O)c1ccc(COC(=O)C(CCS(C)(=O)=O)N2C(=O)c3ccccc3C2=O)cc1 (configuration not stated)	-9%	6.6µM*	-16%	15%
O=C(Nc1nc2ccccc2[nH]1)c1cccs1	374%	0.47µM*	-6%	72%
CCc1ccc(OCC(=O)NC2CC(C)(C)NC(C)(C)C2)cc1	?	6.6µM*	-1%	0%
COc1ccc2c(c1)-c1ccccc1S(=O)(=O)N2C(C)=O	-12%	12µM*	-3%	53%
COc1ccccc1NC(=O)N1CCC(c2nc3cc(C)c(C)cc3[nH]2)CC1	?	46%	-3%	-16%
CN(C)S(=O)(=O)c1cccc(COC(=O)c2cc([N+](=O)[O-])ccc2N2CCOCC2)c1	13µM*	10µM*	0%	-28%
CC1(C(=O)Nc2ccc3c(c2)OCCO3)CSCC(=O)N1CCCn1ccnc1 (configuration not stated)	nt	nt	nt	-9%
Cc1ccc(/C=N/n2c(C3CCCCC3)n[nH]c2=S)o1	-7%	2%	?	57%
Cc1ccc(S(=O)(=O)N2CCCC2CNC(=O)c2ccc3c(c2)OCO3)cc1 (configuration not stated)	?	15µM*	-3%	-7%
Cc1ccnc(NS(=O)(=O)c2cc(-c3cc(C)no3)ccc2C(C)C)c1	23%	10µM*	7%	21%
CCn1c(C)c(C)c2cc(C(=O)NCCCN3CCCCC3C)ccc21 (configuration not stated)	-2%	2%	?	0%
COc1ccc(NC(=O)CSc2nc3ccccc3nc2N2CCOCC2)cc1	-23%	-11%	14%	18%
CCN(Cc1ccccc1)C1CCN(Cc2ccccc2)CC1	?	0%	1%	0%
FC(F)(F)c1cccc(Nc2nc(N3CCCC3)nc(N3CCCC3)n2)c1	?	?	0%	23%
